# Test results as given in PubChem BioAssay (NCATS).
# This is one part of the list. Entries that show only a call come without a potency. Results filed as inconclusive are left out. Calls of active or inactive are those of the source. Calls follow the shape of the dose curve; as a rule, active = well fitted inhibition curve with a large enough effect; inconclusive = small, poorly fitted or top-dose-only effect; inactive = flat fitted curve, though single readings scatter.
# Test: qHTS Assay for Inhibitors of Fructose-1,6-bisphosphate Aldolase from Giardia Lamblia: Mammalian cellular toxicity (AID 2786);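 also: compound exposure lasted 48 h before reading; nearly all actives have a fitted effect of over 60% in size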
# Conditions: mammalian cell viability counter-screen; series mostly up to 57.5 µM
# From the text: NIH Chemical Genomics Center [NCGC]
# NIH Molecular Libraries Probe Production centers Network [MLPCN]
# Assay Provider: Osnat Herzberg, University of Maryland
# The objective of this project is to obtain compounds that inhibit Giardia lamblia growth. G. lamblia is a human pathogen which afflicts impoverished nations; it is the most common cause of outbreaks of diarrhea in the United States. During the course of our study of potential drug targets in Giardia, we have identified the Class II (Zn2+ functions in electrophilic catalysis) fructose-1,6-bisphosphate aldolase (FBPA) as an excellent candidate for drug targeting. FBPA is a key glycolytic pathway enzyme, essential for G. lamblia survival. The human FBPA belongs to the Class I aldolases, which have a different substrate binding site structure and a radically different catalytic mechanism (employing a lysine-Schiff base intermediate). Therefore, affinity-based or mechanism-based inhibitors of the Giardia FBPA are expected not to interfere with the catalytic function of the human FBPA.
# A glyceraldehyde-3-phosphate dehydrogenase/triose phosphate isomerase/NAD/arsenate coupled assay was adapted to the 1536-well HTP format for use in the primary screen. This was done by coupling it to a diaphorase/resazurin/resorufin reaction that can be monitored by fluorescence (excitation, 544 nm; emission, 590 nm). Compounds identified in this screen will be further evaluated by coupling the glycerol-3-phosphate/triose phosphate isomerase/NADH assay to a phenazine methosulfate/tetranitroblue tetrazolium color reaction. False positives due to the dehydrogenases and diaphorase inhibition will be eliminated, and selectivity assay will triage inhibitors of mammalian triose phosphate isomerase and the Class I FBPA. G. lamblia FBPA inhibitors identified by the in vitro analyses will be examined for growth inhibition of Giardia trophozoites, and for cytotoxicity in human cells.
# This assay addresses whether hits in the primary screen are cytotoxic to mammalian cells, using Chinese hamster ovary cells as a surrogate.
# 2uL/well media was dispensed per well into 1536-well white solid-bottom plates using Multidrop Combi dispenser. Subsequently, 23 nL/well compound solutions or DMSO controls were dispensed to the assay plates via a pintool workstation. The Chinese hamster ovary (CHO) cells were grown in T225 flasks to 70% confluence under a standard cell culture condition (ATCC), detached with 0.25% Trypsin/EDTA, and seeded at 250 cells/well in 5uL medium (Dulbecco's Modified Eagle Medium, 10% fetal bovine serum, 1x penicillin/streptomycin). The plates were incubated at 37 °C with 5% CO2 and 95% humidity for 48 hours, and then ATP content was measured following the addition of 4uL/well of ATPlite reagent and a 20 min incubation on a ViewLux plate reader.
# Keywords: Fructose-bisphosphate aldolase, FBPA , Giardia lamblia , Giardia, HTS, Inhibitors
# Potency is read from the fitted curve at half-maximal effect.
row,SMILES,Potency
1,COc1ccccc1CN1CCN(Cc2cc(OC)c(OC)cc2OC)CC1,inactive
2,O=C(NC(=S)Nc1ncccn1)c1ccccc1Br,inactive
3,CCN(CC(=O)Nc1ccc(S(=O)(=O)N2CCCC2)cc1)CC(=O)Nc1cccc(OC)c1,inactive
4,O=C1CCCN1CCCNC(=S)Nc1ccc(F)c(Cl)c1,inactive
5,O=C(CN1C(=O)COc2ccccc21)Nc1ccc(F)cc1,inactive
6,O=C(Nc1nnc(-c2ccco2)o1)c1ccc(S(=O)(=O)N2CCOCC2)cc1,inactive
7,Cc1ccc(C(=O)Nc2nnc(C3=COCCO3)o2)cc1C,inactive
8,CN(C)CCOc1ccc(Cl)cc1C(C)(C)C,inactive
9,CN1C(=O)/C(=C\c2ccc(-c3ccccc3)o2)SC1=S,inactive
10,Cc1csc(NC(=O)CN2CCCCCC2)n1,inactive
11,O=[N+]([O-])c1ccc2nc(-c3ccccn3)[nH]c2c1,25.1 µM (active)
12,Clc1cccc(CN2COc3c(cc(Cl)c4cccnc34)C2)c1,20 µM (active)
13,O=[N+]([O-])c1cc([N+](=O)[O-])c2cccnc2c1O,inactive
14,CN1CCCc2cc(C#N)c(=O)[nH]c21,inactive
15,O=C(O)Cn1c(Cc2ccccc2)nc2ccccc21,inactive
16,O=C(N/N=C/c1ccccn1)c1cccnc1,inactive
17,COc1ccc(OC)c(Nc2nc(-c3ccc(O)c(O)c3)cs2)c1,inactive
18,CSc1n[nH]c(=S)n1N,inactive
19,CC1CCCN(S(=O)(=O)c2ccc(C(=O)Nc3nnc(-c4ccncc4)o3)cc2)C1 (stereo not given),inactive
20,Cc1cccc(C)c1OCCN1CCOCC1,inactive

row,SMILES,Potency
1,C=C(C)CNC(=S)N/N=C/c1ccccc1OCC(=O)O,inactive
2,C=CCc1cc(C)ccc1OCCCn1ccnc1,inactive
3,Cc1cc(C)c2c(=O)[nH]c(SCC(=O)Nc3ccc(Br)cc3)nc2n1,inactive
4,CCN1CCc2c(C#N)c(NCc3ccccc3)nc(NCCO)c2C1,inactive
5,CCN(CC(=O)NC(=O)NCc1ccccc1)Cc1nc2ccccc2c(=O)[nH]1,inactive
6,COC(=O)CC1=NN(c2nc(C)cc(C)n2)C(=O)C1,inactive
7,CC(C)(c1ccccc1)c1ccc(OCCN2CCCC2)cc1,inactive
8,Cn1nnc(NC(=S)NC(=O)c2ccccc2)n1,inactive
9,C=CCNC(=S)/N=c1/ccccn1Cc1ccccc1,inactive
10,O=C(CN1CCN(Cc2ccccc2)CC1)Nc1ccc(F)c(F)c1,inactive
11,Cn1c(=O)[nH]c(=O)c2c1[nH]c(=S)n2Cc1ccccc1,inactive
12,COCCN(C(=S)Nc1ccccc1OC)C1CCN(C(C)C)CC1,inactive
13,OCCN1CCN(C(=S)c2ccc(-c3ccccc3)cc2)CC1,inactive
14,O=S(=O)(c1ccc(NC(=S)NN=C(C2CC2)C2CC2)cc1)N1CCOCC1,inactive
15,COc1ccc(CN2CCN(Cc3ccc(OC)c(OC)c3OC)CC2)cc1,inactive
16,C/C(=N\NC(N)=S)c1cccnc1,inactive
17,O=c1nc(N/N=C/c2ccco2)cn[nH]1,inactive
18,O=c1[nH]c(=S)[nH]c2[nH]c(=S)[nH]c12,inactive
19,Cc1ccc(S(=O)(=O)NNC(=S)NC(C)(C)C)cc1,inactive
20,O=C(CSc1cccc[n+]1[O-])c1ccc(-c2ccccc2)cc1,inactive
